# Test results from PMC4336329 (PLoS ONE, 2015).
# In all, about 310,000 compounds went through this assay and about 14,000 (4.5%) showed an effect of 50% or more. Effects have a minus sign here. For the sample, strong results were picked, then their nearest neighbours and some compounds at random.
# Molecular target: human ether-à-go-go-related gene (hERG) potassium channel (human, UniProt Q12809)
# Assay: primary screen, population patch clamp on CHO cells stably expressing hERG; higher = less effect of the substance
# 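Also: peak tail current of the secondary pulse compared with the same well before compound.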
# Sequence of human ether-à-go-go-related gene (hERG) potassium channel (Q12809 whole entry, looked up): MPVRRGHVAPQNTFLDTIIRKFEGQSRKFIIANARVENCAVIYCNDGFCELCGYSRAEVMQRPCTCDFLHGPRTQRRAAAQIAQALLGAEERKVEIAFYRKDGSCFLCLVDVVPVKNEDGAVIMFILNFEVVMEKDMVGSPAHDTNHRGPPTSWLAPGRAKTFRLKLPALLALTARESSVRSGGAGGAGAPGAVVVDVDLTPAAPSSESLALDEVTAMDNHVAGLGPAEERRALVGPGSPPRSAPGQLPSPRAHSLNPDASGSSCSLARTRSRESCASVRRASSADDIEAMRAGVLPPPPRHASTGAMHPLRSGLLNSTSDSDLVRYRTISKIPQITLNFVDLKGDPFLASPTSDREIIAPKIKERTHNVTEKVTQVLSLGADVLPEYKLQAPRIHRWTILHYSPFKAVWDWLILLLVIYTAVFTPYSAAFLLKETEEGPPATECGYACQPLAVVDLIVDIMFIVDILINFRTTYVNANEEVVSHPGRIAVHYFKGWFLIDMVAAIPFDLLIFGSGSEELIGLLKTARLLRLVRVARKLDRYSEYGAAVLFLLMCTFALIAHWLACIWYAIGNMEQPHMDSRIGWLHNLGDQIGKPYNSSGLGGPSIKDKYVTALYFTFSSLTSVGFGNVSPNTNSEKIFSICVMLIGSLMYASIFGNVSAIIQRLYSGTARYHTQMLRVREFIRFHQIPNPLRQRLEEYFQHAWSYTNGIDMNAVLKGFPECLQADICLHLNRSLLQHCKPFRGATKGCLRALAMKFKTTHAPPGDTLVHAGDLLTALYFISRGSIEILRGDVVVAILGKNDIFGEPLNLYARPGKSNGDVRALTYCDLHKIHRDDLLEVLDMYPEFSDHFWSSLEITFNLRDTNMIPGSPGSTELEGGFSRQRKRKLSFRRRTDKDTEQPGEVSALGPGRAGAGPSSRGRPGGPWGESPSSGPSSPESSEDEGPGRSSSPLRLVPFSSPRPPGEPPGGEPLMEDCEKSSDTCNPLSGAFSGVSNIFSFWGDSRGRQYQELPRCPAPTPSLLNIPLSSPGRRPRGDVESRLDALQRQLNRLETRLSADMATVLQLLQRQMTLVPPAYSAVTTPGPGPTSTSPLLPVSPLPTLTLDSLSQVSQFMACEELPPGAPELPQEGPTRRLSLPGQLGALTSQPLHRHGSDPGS
row,Compound,"hERG current change (%, negative = inhibition) at 10uM [%]"
1,CCOc1ccccc1NC(=O)C(OC(=O)C1CC1)c1ccccc1 (stereo not shown),-10.3
2,Cc1ccccc1C(C(=O)NC1CCCCC1)N(C(=O)CNC(=O)c1ccco1)c1cccnc1 (stereo not shown),6.3
3,Cc1ccc(S(=O)(=O)N(C)CCCC(=O)Nc2ccncc2)cc1,-63
4,CCOC(=O)c1[nH]c2ccc(OC)cc2c1NC(=O)CCN1CCSCC1,-5.8
5,CN(CC(=O)N1CCc2[nH]c3ccc(F)cc3c2C1)CC1OCCO1,5.81
6,Oc1ccc(C[C@H]2CNCCN2CCc2cccc3ccccc23)cc1,-17.7
7,O=C(COc1ccccc1)NCC1(N2CCCCC2)CCCCC1,-30
8,CCCCNc1nc2c(c(=O)n(C)c(=O)n2C)n1CCC,9.61
9,Cc1onc(-c2ccccc2)c1C(=O)NC(C)c1ccc2c(c1)OCO2 (stereo not shown),27.7
10,O=C(O)C12C3CCCC1C32c1ccccc1 (stereo not shown),21.7
11,Cc1cc(C)c(S(=O)(=O)N(CC(=O)NCc2cccnc2)C2CCCCC2)c(C)c1,-37.4
12,Cc1c(Cl)c([N+](=O)[O-])nn1CC(=O)N1CCc2ccccc2C1,1.08
13,COCCn1c(-c2ccco2)nc2nc3ccccc3nc21,2.99
14,Cc1ccc(NC(=O)[C@H](Cc2c[nH]c3ccccc23)NC(=O)[C@@H]2Cc3ccccc3CN2)c(C)c1,-30.1
15,O=C(O)C(Nc1nc(C(F)(F)F)nc2ccccc12)c1ccccc1 (stereo not shown),26.2
16,C/C(=C\c1ccc(Br)cc1)C(=O)c1c(C)cc(C)[nH]c1=O,8
17,Cc1cc(C(=O)C(=O)N(C)C)c(C)n1-c1ccc([N+](=O)[O-])cc1,-25.7
18,COc1cc(C(=O)NC2CCN(Cc3ccccc3)CC2)cc(Cl)c1OC(C)C,-61.2
19,O=c1cc(-c2ccc(O)c(O)c2)oc2cc(O)c(C3OC(CO)C(O)C(O)C3O)c(O)c12 (stereo not shown),3.72
20,CC12CCC(=O)N1C(C(=O)Nc1cccc(S(=O)(=O)N3CCCCCC3)c1)CS2 (stereo not shown),-69.8
21,CCc1cc(=O)oc2cc(C)cc(OCC(=O)NCCCN3CCOCC3)c12,-11.1
22,Cc1sc2ncnc(Sc3nnnn3-c3ccc(Cl)cc3)c2c1C,11.2

row,Compound,"hERG current change (%, negative = inhibition) at 10uM [%]"
1,COCCNC(=S)NC1CC2CCC(C1)N2Cc1ccccc1 (stereo not shown),2.78
2,O=C(C1CC(=O)N(c2ccc(F)cc2)C1)N1CCOCC1 (stereo not shown),1.27
3,O=c1cc(CN2CCN(Cc3ccccc3)CC2)c2cc3c(cc2o1)CCC3,-51
4,CSc1ccccc1OCc1cc(C(=O)NCC(C)(C)N2CCOCC2)no1,-93
5,CC1CN(c2ccc([N+](=O)[O-])cc2C#N)CC(C)O1 (stereo not shown),-48.6
6,Cc1nc2ccc(S(=O)(=O)NCC(=O)N3CCN(c4ccccc4)CC3)cc2s1,-1.33
7,Br.CC1CCN(Cc2nnnn2-c2cccc([N+](=O)[O-])c2)CC1,-10.8
8,CC1(C)Cc2c(cnn2-c2cccc(F)c2)C(NC(=O)c2ccc(=O)[nH]n2)C1 (stereo not shown),-70.2
9,CC(=O)c1cc(Cl)ccc1OCc1cccc(S(=O)(=O)N2CCOCC2)c1,-68.9
10,O=C(OCc1ccc([N+](=O)[O-])cc1)C1CC(=O)N(CCc2ccccc2)C1 (stereo not shown),-69.4
11,Cc1ccc(-c2nc(CN3CCCCC3CCN3CCCC3=O)c(C)o2)o1 (stereo not shown),-51.5
12,Cc1ccccc1C(=O)N/N=C/c1ccccn1,5.6
13,O=C(Nc1ccc(Br)cn1)c1cccc2ccccc12,12.2
14,COc1ccc(CC(=O)O/N=C(\N)Cc2ccc([N+](=O)[O-])cc2)cc1,-46.5
15,COC(=O)c1cc(-c2ccccc2)sc1NC(=O)CN1C(=O)c2ccccc2C1=O,15.9
16,CCN(CC)C(=O)c1cc2cc([N+](=O)[O-])ccc2s1,-55.5
17,NC(=O)c1ccsc1NC(=O)COC(=O)c1ccc(Cl)cc1,-5.38
18,O=C(C#Cc1ccccc1)c1ccco1,5.83
19,c1ccc2c(OCCCCN3CCCC3)cccc2c1,-27.1
20,Cc1cccc(N2CCN(C(=O)CCN3C(=O)C4C5C=CC(C5)C4C3=O)CC2C)c1 (stereo not shown),-18.2
21,CCCCn1c(SCc2cccnc2)nc2c1c(=O)n(C)c(=O)n2C,-28
